# Screening data deposited in PubChem by National Center for Advancing Translational Sciences (NCATS).
# Sfp inh – inhibitors of Bacillus subtilis Sfp phosphopantetheinyl transferase; Biochemical Sfp PPTase activity, qHTS; Potency, µM, for the others: largest response in the series, negative = inhibition, hits mostly inhibitors; 3.5% of 310,000 active; AID 1490;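 note: the enzyme is Sfp with the accession as filed and its product quenches rhodamine fluorescence; 0% = enzyme reaction without inhibitor and -100% = no enzyme wells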
#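 Compounds were incubated with enzyme (final 15 nM) for 15 min at room temperature before substrate addition started the reaction. Fluorescence at 525 nm excitation, 598 nm emission was recorded immediately and after 30 minutes.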
# BAZ2B block – BAZ2B (human) inhibition; Q9UIF8; AlphaScreen BAZ2B-H3K14Ac peptide displacement; Potency, µM (titrated, usually from 114 µM), inactives show at the top dose activity change, negative = inhibition, actives largely listed as inhibitors; 4.4% of 360,000 active; AID 504333; note: % is set by controls: 0 for no effect and ±100 for the full control effect; nearly all actives have a fitted effect of over 60% in size
#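 AlphaScreen displacement: compounds (up to 110uM) incubated 30 min at room temperature with a preformed 50 nM BAZ2B/50 nM biotinylated H3K14Ac peptide complex in PBS pH 7.4 with Tween-20. Donor and acceptor beads at 10 ug/mL final added, 20 min light-protected before reading.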
# HP1b chromo inh – inhibitors of HP1-beta chromodomain binding to methylated histone tails | P83916 | AlphaScreen HP1-beta / biotin-H3K9me3 peptide binding | Potency, µM (top dose mostly 114 µM), without a hit: at the highest dose activity change, negative = inhibition, most hits filed as inhibitors | 0.56% of 390,000 active; note: nearly all actives have a fitted effect of over 70% in size
# Target sequence (P83916 whole entry, looked up): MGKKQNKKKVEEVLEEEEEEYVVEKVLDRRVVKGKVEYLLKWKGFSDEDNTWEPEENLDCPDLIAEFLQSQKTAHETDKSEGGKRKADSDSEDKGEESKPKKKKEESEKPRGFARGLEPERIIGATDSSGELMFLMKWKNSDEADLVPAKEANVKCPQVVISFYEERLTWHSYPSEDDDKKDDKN
#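 Compound inhibition of the preformed complex between 50 nM HP1-beta and 50 nM biotinylated H3K9me3 peptide was read by AlphaScreen. Buffer was PBS pH 7.4 with 0.01% Tween-20. Incubations ran 30 min at room temperature, with 10 ug/mL donor/acceptor beads.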
# JMJD2A Tudor inh – JMJD2A Tudor domain (human) inhibition; Potency, µM (titrated, usually from 114 µM), inactives show at the top dose activity change, negative = inhibition, most hits filed as inhibitors; O75164; AlphaScreen JMJD2A-Tudor / H3K4me3 peptide binding; AID 504339; 4.4% of 390,000 active; note: % is set by controls: 0 for no effect and ±100 for the full control effect; nearly all actives have a fitted effect of over 50% in size
# G9a inh – blocks human histone lysine methyltransferase G9a | AID 504332 | Q96KQ7 | 8.8% of 350,000 active | G9a H3K9 monomethylation, AlphaScreen, 2 h | Potency, µM (titrated, usually from 102 µM), inactives show at the highest dose activity, negative = inhibition, usual class: inhibitors; note: % is set by controls: 0 for no effect and ±100 for the full control effect; nearly all actives have a fitted effect of over 75% in size
# Target sequence (Q96KQ7 913-1193 limits assumed): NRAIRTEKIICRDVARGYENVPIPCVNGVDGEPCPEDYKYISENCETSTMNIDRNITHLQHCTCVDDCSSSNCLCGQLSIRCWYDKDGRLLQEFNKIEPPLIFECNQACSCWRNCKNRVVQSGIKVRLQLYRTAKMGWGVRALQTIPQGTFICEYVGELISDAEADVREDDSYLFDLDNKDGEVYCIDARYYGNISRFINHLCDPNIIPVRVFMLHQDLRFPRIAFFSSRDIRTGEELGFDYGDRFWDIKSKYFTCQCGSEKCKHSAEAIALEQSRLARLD
#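 Using a bead-based AlphaScreen, monomethylated H3K9 product from 2 h room-temperature reactions (G9a 20 nM, peptide 500 nM, SAM 20 uM) was detected with 0.5 ug/mL rabbit anti-H3K9me1 antibody.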
# PLK1 PBD block – inhibitors of human PLK1 polo-box domain binding; P53350; Plk1 PBD binding of FITC phosphopeptide, fluorescence polarization; Potency, µM, inactives show max response, negative = inhibition, usual class: inhibitors; 2.8% of 360,000 active; note: series mostly up to about 57 µM; % is set by controls: 0 for no effect and ±100 for the full control effect; nearly all actives have a fitted effect of over 65% in size
# * = called active by the depositor; ? = inconclusive; · = not tested or not shown; [ ] = dose if it differs, or a comment. Compounds with a hit are over-represented: about 12% of the library has one in this group of screens. Calls come from the whole dose curve; as a rule, active = well fitted curve in the direction sought with a large enough effect; inconclusive = small, poorly fitted or top-dose-only effect, or another doubt; inactive = no such curve, though single readings can be large; an effect the other way counts as inactive or inconclusive. Potency is the fitted concentration of half-maximal effect.
SMILES,Sfp inh,BAZ2B block,HP1b chromo inh,JMJD2A Tudor inh,G9a inh,PLK1 PBD block
O=C(COc1cc2oc(=O)cc(-c3ccccc3)c2cc1Cl)NCc1ccccn1,-20%,-17%[57.1 µM],28%,-16%,15%,-7%
CCN1CCCC1Cn1cnc2c([nH]c3cccc(Cl)c32)c1=O (centres undefined),-6%,-22%,16%,-13%,32µM*,-10%
Cc1nnc(SCc2nc3ccccc3s2)n1-c1ccccc1,-1%,-3%,24%,-10%,-24%[59 µM],-15%
COCCNC(=S)N(CCc1c(C)[nH]c2ccc(OC)cc12)Cc1ccco1,7%,?,?,?,50µM*,3%
CN(C)S(=O)(=O)c1ccc(/C(O)=C2/C(=O)C(=O)N(Cc3cccnc3)C2c2ccco2)cc1 (centres undefined),-12%,?,15%,?,?,-11%
Cc1ccc(CN2C(=O)N/C(=C/c3ccc4c(c3)n(C)c(=O)n4C)C2=O)cc1,-3%,?,·,·,20%,·
CCOC(=O)N1CCN(C(=O)CSc2nnc3[nH]c(=O)c(C)c(C)n23)CC1,·,-3%,35%,-1%,14µM*,1%
O=S(=O)(c1ccc2c(c1)OCCO2)N1CCN(S(=O)(=O)c2cccc[n+]2[O-])CC1,·,·,·,-3%,·,·
CC(C)[C@@H]1N[C@]2(C(=O)Nc3ccccc32)[C@@H]2C(=O)N(c3cccc(C(F)(F)F)c3)C(=O)[C@@H]21,19%,11%,34%,-7%,50µM*,-2%
O=C(N/N=C\c1ccccn1)c1cccc(C(=O)N/N=C\c2ccccn2)n1,·,·,22%,-17%,·,-18%
Cc1ccccc1C(=O)Nc1cccc(NC(=O)c2ccc(C(C)(C)C)cc2)c1,·,-4%,20%,-17%,-43%[59 µM],·
CCOC(=O)Cc1csc(NC(=O)NC2(C(F)(F)F)Oc3ccc(Cl)cc3O2)n1 (centres undefined),56µM*,-7%,7%,?,25µM*,17µM*
CCCSCCCNC(=O)c1ccc2c(c1)nc1n2CCCCC1,·,2%,25%[57 µM],0%,11%[59 µM],·
CSc1nsc2nc(=O)c(/C=C3\C(C)=Nc4ccccc43)c(N)n12,9%,?,19%,-32%,18µM*,-18%
Cc1ccc(OCCN2CCNCC2)c([N+](=O)[O-])c1,-29%,56µM*,-7%,40µM*,8.9µM*,?
C[C@@H]1C=C[C@](Cc2ccccc2)(C(=O)NCCN2CCOCC2)N1C(=O)c1ccccc1,10%,·,·,·,·,·
O=C(CSc1nccn1-c1ncc(C(F)(F)F)cc1Cl)c1ccc(Br)cc1,0%,-33%,-12%,-18%,?,2.4µM*
CC[C@@](C)(NS(=O)(=O)OCC(Cl)(Cl)Cl)c1ccccc1,1%,-3%,50%,-1%,13%,-6%
COc1ccc(C2C(C(=O)c3ccc(C)o3)=C(O)C(=O)N2CC2CCCO2)cc1OC (centres undefined),-7%,?,12%,0%,·,0%
FC(F)(F)c1cccc(NC(=S)NNC(=S)Nc2cccc(C(F)(F)F)c2)c1,25µM*,?,·,·,35µM*,·
COc1cc(/C=N/n2c(-c3n[nH]c4c3CCC4)n[nH]c2=S)cc(OC)c1O,56µM*,-33%,?,1.1µM*,?,-26%
CCOC(=O)c1c(NC(=O)CCS(=O)(=O)c2ccccc2)sc2c1CCN(C(C)C)C2,-8%,-12%,35%,-12%,·,-14%
CCOc1ccccc1NC(=O)CN1C(=O)C(=O)N(Cc2ccco2)C1=O,11%,-24%,51%,-17%,-4%,-14%
O=C(COC(=O)/C=C/c1ccco1)Nc1ccccc1,-9%,?,-2%,-23%,56µM*,-2%
